The source of these data is PubChem BioAssay AID1508600 (Functional Genomics Laboratory (NCATS/FGL), 2020).

Among all 53,000 sequences or so, about 3,700 (7%) were called active. This is one part of a sample in which actives are shown more often than they occur. A number with no mark means an inactive call.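 The calls were made as follows: active = gene knockdowns whose robust z-score for IL-1 alpha signal is at least 2 or at most -2, so actives lie on both sides; inactive = the rest.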

This assay in a line: Components of the Cytosolic LPS Sensing Pathway: Gene Identification via Genome-wide siRNA Screen.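 Also: robust z of the log signal after scaling to non-targeting control siRNA wells of the plate.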 Particulars: RAW264.7 macrophages, IL-1a HTRF, actives lie on both sides, screened at 100 nM (by protocol), cells primed 5 h with Pam3CSK4 first. In a few lines:
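Knockdown: 100 nM siRNA, 48h, RAW264.7. Stimulation: Pam3CSK4 5 h, then LipidA via TransIT-TKO 24 h. Output: supernatant IL-1a HTRF, negative-control-normalized, log robust z-score; viability by CellTiter-Glo.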
(Time-resolved FRET reads energy transfer from a long-lived donor to a nearby acceptor.)
On to CCAGUGUUUGACUUGACCATT against Dpysl3, for which the z-score is 0.228.
The value for GGAUCUGUCUACUUUUCCUTT against Hikeshi was 0.777; that for GGGCCUUCACAAUGUCCUUTT against Brca1 was 2.68 (active); that for GGCUUGCUUUGCUUCCCUUTT against Med28 was -1.24.
Consider GGAGCUACACACAUAGGAATT against Clec2h, for which the z-score was 0.891.
Take GGAUCCCAGUUCUGGGUAATT against Dok1: the z-score was -0.0628.
The value for “GGCUCACUCUCCAUUCUACTT against Asb6” was -0.902.
For GGUGGAGAAGAAAUCUAAGTT against Eif4g1 the value was -0.344; for GCUCGAGAUCGAAACAUACTT against Tmed5, -1.13.
Regarding CCUCUUUCGACAAGAGCUCTT against Atp1a3, the z-score is 0.904.
Consider GGGCAAUCUGCUAUUCUCUTT against Pheta2, for which the z-score is 0.18.
On to GCGCAGGAUGAGAAGUUCUTT against Slc43a3, for which the z-score is 3 (active).
For GCUAUUAAGUUUACCCUAGTT against A730089K16Rik the value was -1.31; for GGAGAUGAGGUGAAGUGGATT against Acsm4, -0.213; for GGAAAUCACUGGUUUUCAATT against Asah2, 2.88 (active).
Take GCUACAGCAGACAUAGAAATT against Sparcl1: the z-score is 0.0109.
In the case of GCAAGAUUCAGAGUGCAGCTT against Txlng, the z-score is -1.09.
In the case of GGGAUUUGCCAAAGAAUAGTT against AI597479, the z-score is 0.875.
For CGAUGGUCGAAGGAUUGUCTT against Tnfsf4 the value was -0.837.
The value for CCCAGACAUUACAUGGCCUTT against Cldn6 was -0.935.
The value for CCUGGUGUUCGUGUACCUGTT against Cdk5r2 was 3.1 (active); that for GGCUUACGAUGAAAAUAAATT against Lca5 was -1.94; that for GCAGGAUUGAAACAUGUAUTT against Tcl1b3 was -0.298.
In the case of GGACAUUGCUAACUGCCUUTT against Snx16, the z-score is 2.37 (active).
With GGACCAGUUACUUUAACAUTT against Pkdrej, the z-score was 0.555.
Take GGUAUUCCUCUAGAUCAGATT against Dysf: the z-score was 0.627.
For GGUGGAGUGAUACGAAGAGTT against Radx the value was 1.21; for GCGUAUGUACCGAUGGCAGTT against Mocs2, 0.871.
The value for GCCUCAAAAUGGCGGAACUTT against Casp8 was -0.249; that for GGUCAUUCAAGAGAUACUATT against Dennd10 was -0.65; that for CCCUACUGUAUUAGAAAACTT against Dnph1 was 2.1 (active).
The value for GGCCUUGCACUUCAGUUUCTT against Mfsd4b1 was -0.436.
For the sequence CCUGUGAGGCCAUUGAUUCTT against Acsbg1, the z-score is -1.33.
For the sequence GGAUCUGGAUACUUUUCCATT against Arhgap22, the z-score is -2.09 (active).
As to CCAUUAAGAUCCGAAGUAUTT against Lrrc58, the z-score is -0.36.
On to GGUUUUGUAGGAGUCUCUCTT against Vmn1r54, for which the z-score was 0.247.
For GGAACCUUCAGAGCGACUUTT against Trib3 the value was 0.224; for GGAGCAUUUUCCAGUUGAGTT against Mrps35, 2.41 (active); for GGAAUAUGUGCAGAAGCUGTT against Fgd2, -1.2.
For CCUCAUAAAUUCACUCUCCTT against Bpifa2 the value was 0.984; for GCAGAGGCUCGUCCAUAUATT against Dnpep, -0.205; for CGGAUACAAUUUCUGACCGTT against Zdhhc23, -0.163.
For GGAAUGUGUCUUCUCAAGUTT against A530021J07Rik, the z-score is 2.35 (active).
The value for GGCAAAUGGGAAGAAUUCCTT against Mep1b was 0.228; that for “GGAUCAUCAACCAUCUAAUTT against Srsf7” was -1.11; that for GCUCUACAUCGAAUUGCUGTT against Lig4 was 4.14 (active).
“CCUGUGUGUGAAUCUCGUUTT against C1qb”: the z-score was 1.11.
For GGCUAUUGAGCUCUUUGUCTT against Qpctl the value was -0.661; for GCCUCGAUUCACCAAGUGUTT against Ghr, -0.663.
In the case of GCUAGUGCGCAUGUUUCUCTT against Rasgrp2, the z-score was 0.621.
Regarding GGGAGAAAGAUUGUAACUATT against 1110032A03Rik, the z-score is -1.05.
Take GGGACUCUAAAAACAAUGATT against Zkscan14: the z-score was 2.67 (active).
For GGAGACAUUCACUGUCUUCTT against Ephb4 the value was -0.322; for GGAAUAUGACUUCAAGAUGTT against Lmnb2, 4.28 (active); for GAGAUGUCCGAAAUGCCAATT against Smco4, 1.73.
For GGAAUUCAUGAAGUAUAACTT against Myo5c, the z-score is 0.941.
Take GGAUUUCUCGGAAGUCGAGTT against Cd3e: the z-score was 0.517.
GCAGGCGAUAUAGAAGCAATT against Frg1: the z-score was 0.475.
The value for GGCUCAUUGGACAUAUAUGTT against Casp8ap2 was -1.77.
For GGUCACUUCAUCCAUAGCUTT against Atmin the value was -1.79; for “GAAUCAGCUGUUCUCUCACTT against Tm2d3”, 2.25 (active).
The value for GGUAUGUCCUCUGGUCAAUTT against Bpifa1 was 0.282; that for GCUUACCUUGUUCUUAAAGTT against D2hgdh was -1.62; that for GCAUGCUAGAAGCUAAAAATT against Golga3 was 1.48.
Take GGAGACUUAUUGAGCAAGUTT against Usp44: the z-score was 4.42 (active).
Take GGAAAAGAAAGCAAAGAGATT against Dach1: the z-score is -1.15.
GCAGGUUGCACCAUGUAGATT against Slc25a42: the z-score is 0.701.
The value for GGAAGAAAUUCCUAAUGAATT against Igsf11 was -1.01.
Turning to GCAUGCUGAGGGACACAGUTT against 1810055G02Rik, the z-score is -1.6.
The value for GCAUGCUUUCUGAAUACAATT against Cdk8 was 2.17 (active); that for GCAUCACGGAUUCGAAUUGTT against Dgkz was -1.25.
For GGGCAUGAAUGGUUACUUATT against Mllt6 the value was 1.24; for GGUCCAACGAUAUGUUGACTT against Cyp2c67, 1.27.
On to CCUGCUAUACAUUGAACCCTT against Lhcgr, for which the z-score is 2.52 (active).
On to GGUGGACUACUCACGAUUCTT against Kcnj4, for which the z-score is 0.867.
The value for GCACUCAGCUAGGUGAAGATT against Hnrnpul1 was -0.186.
For the sequence CCUUCUACCUACUUAUUGGTT against Tomm70a, the z-score is 0.178.
The value for GCCAGCUACCGAGUCUAUUTT against Tkt was 2.8 (active); that for GGAAAUUUUUCGCAUGACCTT against Ddx39b was -2.13 (active).
With GGAAUACAUAGCACACGGUTT against Apba2, the z-score is 1.06.
Consider GGUAAACAUGAUGUCCCUCTT against A630038E17Rik, for which the z-score is 0.0317.
Turning to GGGUUCUCAAGGUUGCAUUTT against Frs3, the z-score is 1.15.
As to GCCACAUCAGAUGAAGUCCTT against Ppm1e, the z-score is -2.26 (active).
The value for CCUGGUACAUCUCUGUUACTT against Olfr449 was 1.53.
For GGAUACCUACCUGGACAGUTT against Dlgap4 the value was -1.23; for CGACCUGCUCUCAUAGCUUTT against Sycn, -0.702.
For GGAGCCUGUCUUUUAUUGATT against Olfr938 the value was 0.0765.
For the sequence GUGUACGUCUGUUAACACATT against Dad1, the z-score was -2.1 (active).
The value for GCCCUGUAUUUUGAAUUACTT against Bmpr1b was 0.0161.
For CCUCCUGUACGAACACGCATT against Sars2 the value was -0.118.
As to GGAUUCAAGGAAGGCCUUCTT against Myl7, the z-score is -0.146.
The value for CGGGUUCUACUAUCAUGCATT against Ltbp4 was 0.259; that for GCGACUCACUAUUUGGGCATT against Ell3 was 0.471; that for GGGCUAAAUUAAGCUUCUATT against Sowahd was -0.707.
For CCCUCAUUGUAACCUUAACTT against Olfr792 the value was -2.27 (active).
For GGCCAGAGAAGAUUACUUUTT against Ajuba the value was 1.03; for GGGAAUGACAGAAAUAUAATT against Golm1, 0.923.
For the sequence GGGAGCAAAGAGGAACAGCTT against Fis1, the z-score is -0.73.
The value for GGGAUGUGAGGGAAUUAACTT against B4galt3 was -1.03; that for GCUGGGUGAUAAACAAUGUTT against Rhbg was 3.42 (active).
For CCAGUACUCGUUUCACUUATT against Mrpl15 the value was 0.374.
The value for GGACUUUCUAAGGGUAAAATT against Luzp1 was -0.0646.
For the sequence GGUUCAGAUGUCUGAUAAATT against Mrm3, the z-score is 1.43.
The value for CCUGCCAUAGUUAGUUUUUTT against Khdc1a was 7.91 (active); that for GCAGACGACAAGUUCUACATT against Tbcb was -0.666.
For GCUUGUGUCACCUACGGAATT against Mterf2 the value was 0.944; for GGUUAUCUCAAAACUCGACTT against Prox2, -0.119.
